Rhodamine fluor: rhodamine region autofluorescence. Rhodamine-region fluorescence, 547/598 nm, Tris buffer; stronger effect = higher value. max dye-equivalent concentration, M. AID 594. 0.05% of 59,000 active; in the data active = max dye-equivalent concentration above about 11 nM; inconclusive = between about 1.1 nM and that limit
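Intrinsic compound fluorescence, ex 547 / em 598 nm, CCD imager. Tris 100 mM pH 8.0; 15 min RT. Output = rhodamine dye-equivalent concentration at each compound concentration.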
A488 fluor: compound fluoresces in the A488 spectral region | compound autofluorescence, A488 spectral region, dye equivalency; Compound Type: qHTS ECL - MLSMR | max dye equivalency, M | 0.1% of 59,000 active | AID 591
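Autofluorescence read at ex 480/em 540 nm after 15 min RT in 100 mM Tris pH 8.0; compound signal normalized to A488 standard series on each plate, reported as dye-equivalent concentration at each test concentration.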
A647 autofl: compound fluoresces in the A647 spectral region; Compound fluorescence, A647 channel (570/671 nm), Tris buffer; max dye-equivalent concentration, M; 59,000 tested, under 10 active; AID 592
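Spectral profiling of library compounds in pH 8.0 Tris: 15 min room-temperature incubation, single ex/em pair (570/671 nm), response normalized to Alexa 647 equivalents.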
Resorufin fluor: resorufin region autofluorescence | AID 588 | 0.04% of 59,000 active | Compound fluorescence, resorufin region 547/598 nm, buffer; stronger effect = higher value | max dye-equivalent concentration, M
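Compounds in 100 mM Tris, pH 8.0, incubated 15 min at room temperature, then fluorescence read at 547 nm excitation/598 nm emission. Signal converted to dye-equivalent concentration via an on-plate six-point resorufin standard curve, per compound concentration.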
Fluorescein autfl: fluorescein region autofluorescence | Compound autofluorescence, 480/540 nm, fluorescein-equivalent; stronger effect = higher value | max fluorescein-equivalent concentration, M | 0.91% of 59,000 active | AID 593; in the data active = max fluorescein-equivalent concentration above about 10 nM; inconclusive = between about 1.1 nM and that limit
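First, buffer (100 mM Tris, pH 8.0) dispensed; second, compounds and fluorescein standards pinned in; third, 15 min room-temperature incubation; finally, imaging at ex 480 nm/em 540 nm. Fluorescence normalized against the six-point fluorescein curve.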
TexasRed autofl: compounds fluorescent in Texas Red spectral region. max dye-equivalent concentration, M. 0.06% of 59,000 active. AID 587. Compound fluorescence, Texas Red channel, 547/618 nm; stronger effect = higher value; in the data active = max dye-equivalent concentration above about 10 nM; inconclusive = between about 1.1 nM and that limit
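Dye-equivalent concentrations come from scaling compound signal (ex 547, em 618 nm) to six Texas Red standard concentrations run on every plate, after 15 min room-temperature incubation in pH 8.0 Tris (100 mM).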
A number is an active result; - = inactive; ? = inconclusive; ! = not active in a repeat. An excerpt weighted towards active compounds, which were near 0.95% of everything screened. Unless noted, no rule for the calls is given here.

SMILES	Rhodamine fluor	A488 fluor	A647 autofl	Resorufin fluor	Fluorescein autfl	TexasRed autofl
O=c1[nH]c(=O)n(CCC2=CCCCC2)c(O)c1C=NCCN1CCNCC1	-	-	-	-	-	-
CN1C(=O)C(Cc2c[nH]c3ccccc23)C(=O)N(C)C1=O	1.38e-08M	?	-	1.03e-08M	3.36e-08M	?
CCOC(=O)c1c(N)n(CCN2CCCCC2)c2nc3ccccc3nc12	-	-	-	-	-	-
O=C(CCCN1CCC2(CC1)C(=O)N(CCc1ccc(N=C=S)cc1)CN2c1ccccc1)c1ccc(F)cc1	-	-	-	-	?	-
CCN(CC)C(=O)N[C@H]1C=C2c3cccc4[nH]cc(c34)C[C@@H]2N(C)C1	-	?	-	-	4.97e-08M	?
CSC([N-]/N=C/c1cccc(C)n1)=[S]=[Cu].CS[C@H]([S-])[N-]/N=C/c1cccc(C)n1	-	-	-	-	-	-
Nc1c(C(=O)NCCN2CCOCC2)c2nc3ccccc3nc2n1Cc1ccco1	-	-	-	-	1.87e-08M	-
C=C(C)[C@@H]1CN[C@H](C(=O)O)[C@H]1CC(=O)O	-	-	-	-	-	?
Cc1c2ccncc2c(C)c2c1[nH]c1ccccc12	-	-	-	-	1.06e-08M!	-
C/C=C(\C)C(=O)O[C@@H]1C(C)=C2[C@H]([C@@H]1OC(=O)CCCCCCC)[C@@](C)(OC(C)=O)C[C@@H](OC(=O)CCC)[C@@]1(O)[C@H]2OC(=O)[C@]1(C)O	-	-	-	-	-	-
CNc1ccc2oc(C[C@@H]3O[C@@]4(CC[C@H]3C)O[C@@H]([C@@H](C)C(=O)c3ccc[nH]3)[C@@H](C)C[C@H]4C)nc2c1C(=O)O	-	-	-	-	?	-
COCCNC(=O)c1c(NC(=O)c2ccco2)n(Cc2ccccc2)c2nc3ccccc3nc12	-	-	-	-	1.08e-08M	-
C=CCn1c(O)c(C=Nc2ccc(N(CC)CC)cc2)c(=O)[nH]c1=O	-	-	-	-	1.41e-08M	-
CC(C)[C@@]1(NC(=O)[C@@H]2C[C@H]3c4cccc5[nH]cc(c45)C[C@@H]3N(C)C2)O[C@@]2(O)[C@H]3CCCN3C(=O)[C@@H](Cc3ccccc3)N2C1=O	-	-	-	-	-	-
Nc1c(C(=O)NCCc2ccccc2)c2nc3ccccc3nc2n1CCN1CCOCC1	-	-	-	-	?	-
C=CCn1c(O)c(C=NCCN(C)C)c(=O)[nH]c1=O	-	-	-	-	?	-
CC(=O)OCC1=C(C(=O)[O-])N2C(=O)[C@@H](NC(=O)CCC[C@@H](N)C(=O)[O-])[C@@H]2SC1.[Zn+2]	-	-	-	-	-	-
CC[C@H](CO)NC(=O)[C@@H]1C=C2c3cccc4c3c(cn4C)C[C@@H]2N(C)C1	-	-	-	-	1.5e-08M	-
CC(C)C[C@H]1C(=O)N2CCC[C@@H]2[C@@]2(O)O[C@](NC(=O)[C@@H]3C=C4c5cccc6[nH]cc(c56)C[C@@H]4N(C)C3)(C(C)C)C(=O)N12	-	?	-	-	4.88e-08M	-
CN(C)c1ccc(N=Cc2c(O)n(CCC3=CCCCC3)c(=O)[nH]c2=O)cc1	-	-	-	-	1.35e-08M	?
COc1cc(C=C(C#N)C#N)cc(O)c1O	-	-	-	-	2.52e-08M	-
O=c1[nH]c(=O)n(-c2ccc(F)cc2)c(O)c1C=Nc1ccccc1N1CCCC1	-	?	-	-	3.96e-08M	-
COc1cc2ccccc2c2cc([N+](=O)[O-])oc12	-	?	-	-	3.99e-08M	-
CC(C)(C)OC(=O)c1c(N)n(Cc2ccco2)c2nc3ccccc3nc12	-	-	-	-	2.84e-08M	-
NC(N)=Nc1ccc2[nH]c3c(c2c1)C[C@]1(O)[C@@H]2Cc4ccc(O)c5c4[C@]1(CCN2CC1CC1)[C@H]3O5	-	-	-	-	?	-
SMILES	Rhodamine fluor	A488 fluor	A647 autofl	Resorufin fluor	Fluorescein autfl	TexasRed autofl
OC[C@H]1CCCN2CCCC[C@@H]12	-	-	-	-	-	-
CCN(CC)c1ccc(N=Cc2c(O)n(CCC3=CCCCC3)c(=O)[nH]c2=O)cc1	-	?	-	-	9.26e-08M	-
CC(C)C[C@H]1C(=O)N2CCC[C@@H]2[C@]2(O)O[C@](NC(=O)[C@H]3C=C4c5cccc6[nH]cc(c56)C[C@H]4N(C)C3)(C(C)C)C(=O)N12	-	-	-	-	1.34e-08M	-
CC(C)n1cc2c3c(cccc31)[C@@H]1C[C@H](C(=O)O[C@@H](C)[C@H](C)O)CN(C)[C@H]1C2	-	-	-	-	1.07e-08M	-
c1ccc2c(c1)[nH]c1cnccc12	-	-	-	-	?	-
CN1CCN(c2ccc([N+](=O)[O-])c3[nH]o[n+](=O)c23)CC1	?	?	-	-	1.31e-07M	-
COc1ccc2c(c1)[C@]13CCCC[C@@H]1[C@H](C2)NCC3	-	-	-	-	-	-
Cc1ccc(-n2c(O)c(C=Nc3ccccc3N)c(=O)[nH]c2=O)cc1C	-	-	-	-	?	-
CC(C)[C@@]1(NC(=O)[C@@H]2C[C@H]3c4cccc5[nH]cc(c45)C[C@@H]3N(C)C2)O[C@]2(O)[C@H]3CCCN3C(=O)[C@H](Cc3ccccc3)N2C1=O	-	-	-	-	-	?
